Assay outcomes as filed in PubChem.
Rows were chosen to be rich in hits. Some 6.5% of all compounds tested hit in one or more screens of this group.
Spn PMK inh: S. pneumoniae PMK inhibitors, primary screen, biochemical, mevalonate pathway, pilot trial included. phosphomevalonate kinase (Streptococcus pneumoniae D39). purified PMK, PK/LDH-coupled NADH absorbance 340 nm. inhibition, % at 10 µM. 65,000 tested, 0.49% active;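 active means top-ranked compounds by inhibition in the single 10 µM screen, taking a fixed number of the strongest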;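 further: 0% = full reaction with DMSO carrier and 100% = background rate without enzyme reaction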
Abs 340nm: compound light absorbance at 340 nm, profiling panel, artefact control, biochemical, MLSMR library, data from PS, PMK, MK assays. compound absorbance at 340 nm, fold over control. fold change at 10 µM. 65,000 tested, under 10 active. AID 708, 2007;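 active means at 10 µM dose, initial 340 nm absorbance at least 2 fold that of control wells; inactive means change under 2 fold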;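 further: initial absorbance extrapolated from kinetic A340 decline of NADH oxidation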
Spn MK inh: S. pneumoniae MK inhibitors, primary screen, biochemical, PK/LDH-coupled NADH absorbance; mevalonate kinase [Streptococcus pneumoniae D39]; purified MK, PK/LDH-coupled NADH absorbance 340 nm; inhibition, % at 10 µM; 65,000 tested, 0.48% active; AID 555, 2006;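 active means ranked among the strongest by inhibition in the single 10 µM screen, a fixed top-ranked set picked for dose follow-up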
Autofluor 339: intrinsic fluorescence of library compounds, ex339/em460 – biochemical, MLSMR library, data from DPM-DC assay, artefact control, profiling panel | compound autofluorescence, ex339/em460 nm, NADH buffer; stronger effect = higher value; 1 = no-compound wells, NADH background | fluorescence fold increase at 10 µM | 65,000 tested, 5.5% active | AID 709, 2007;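 active means at 10 µM, mean starting fluorescence two-fold or more over control wells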;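 further: signal is the first read of a kinetic run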
DPM-DC inhibit: S. pneumoniae DPM-DC inhibitors, primary screen, biochemical, PK/LDH-coupled NADH fluorescence. diphosphomevalonate decarboxylase (Streptococcus pneumoniae D39). purified DPM-DC. calls only at 10 µM. 65,000 tested, 0.49% active. AID 556, 2006;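 active means the 320 compounds with the highest percent inhibition in the single-dose primary screen, excluding strongly autofluorescent ones, cut at about 32% in these data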;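 further: kinetic rate of NADH fluorescence loss reporting ADP formed by the decarboxylase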
NADH enzymes: inhibitors of PK/LDH coupling enzymes, profiling panel, artefact control, biochemical, MLSMR library | IC50, µM (titrated, usually from 10 µM), inactives show at the highest dose inhibition | 65,000 tested, 0.02% active | AID 774, 2007 | coupled PK/LDH NADH assays, four targets;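 active means single-dose screening hits from any of four coupled enzyme assays that gave an IC50 when retested across doses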;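 further: the DPM-DC format reads NADH fluorescence rather than 340 nm absorbance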
An asterisk follows results filed as active; i = inactive; / = no result given; + = active, no number.

SMILES | Spn PMK inh | Abs 340nm | Spn MK inh | Autofluor 339 | DPM-DC inhibit | NADH enzymes
CCc1cc2c(=O)c(-c3nc4ccccc4n3C)c(C(C)C)oc2c(CN2CCN(C)CC2)c1O | 19.0 | 1.12 | 6.0 | 2.23* | / | 13.0%
N#Cc1nc(COc2ccccc2)oc1N1CCN(c2cccc(Cl)c2)CC1 | 1.0 | 1.07 | 0.0 | 1.1 | i | 0.0%
COC(=O)C1=C(C)N(CC2CCCO2)C(=O)C1 (configuration not stated) | 0.0 | 1.05 | 0.0 | 1.1 | i | 0.0%
O=C(NC(=O)c1ccc(Cl)cc1)Nc1cc(N2CCCCC2)ncn1 | 3.0 | 1.01 | 3.0 | 1.02 | i | 2.0%
COc1ccc(NC(=O)c2ccco2)cc1NC(=O)c1ccc(Br)o1 | 9.0 | 1.08 | 9.0 | 1.11 | i | 11.0%
CCN(CC)CCNC(=O)c1nn(-c2ccc(C)cc2)c(=O)c2c1c1ccccc1n2C | 4.0 | 1.03 | 6.0 | 3.07* | i | 8.0%
Cc1nn(Cc2ccccc2)c2c1C(c1ccco1)C(C#N)=C(N)O2 (configuration not stated) | 9.0 | 1.1 | 15.0 | 1.03 | i | 8.0%
Cc1cccc(Nc2ccccc2C(=O)O)c1C | 4.0 | 1.01 | 4.0 | 0.96 | i | 3.0%
Cc1nnc(NCc2ccco2)c2ccccc12 | 14.0 | 1.02 | 2.0 | 1.06 | i | 5.0%
Clc1ccc2[nH]c3c(NCC4CCCO4)ncnc3c2c1 (configuration not stated) | 11.0 | 1.08 | 2.0 | 2.5* | i | 9.0%
COc1ccc(C(=O)NCC2OCCc3ccccc32)c(O)c1 (configuration not stated) | 7.0 | 1.02 | 7.0 | 1.69 | i | 13.0%
COc1cc2c(cc1NC(=O)CN(C)Cc1nc3ccccc3c(=O)[nH]1)oc1ccccc12 | 13.0 | 1.06 | 2.0 | 1.11 | i | 5.0%
COc1ccc(CNC(=O)C2CCN(S(=O)(=O)c3cccc4cccnc34)CC2)cc1 | 27.0* | 1.02 | 2.0 | 1.14 | i | 15.0%
COc1ccccc1C(c1nnnn1C(C)(C)C)N1CCN(Cc2ccncc2)CC1 (configuration not stated) | 27.0* | 1.01 | 0.0 | 0.79 | i | 16.0%
O=C1c2ccccc2NC(c2cccc(F)c2)N1Cc1ccco1 (configuration not stated) | 4.0 | 0.99 | 6.0 | 3.04* | / | 5.0%
CCOc1ncccc1C(=O)OCC(=O)c1c(N)n(C)c(=O)n(C)c1=O | 0.0 | 1.02 | 14.0 | 1.12 | i | 5.0%
CCOC(=O)C1CCCN(Cc2cc(Br)c(OC)cc2OC)C1 (configuration not stated) | 0.0 | 1.08 | 50.0* | 1.12 | i | 17.0%
Cc1cc(N2CCN(C)CC2)nc2ccc(NC(=O)c3ccc(Br)o3)cc12 | 0.0 | 1.22 | 5.0 | 1.1 | i | 2.0%
Cc1cccc(NC(=O)c2cc(NC(=O)c3ccco3)ccc2N2CCCCC2)c1 | 12.0 | 1.01 | 6.0 | 3.01* | / | 3.0%
COc1ccc(S(=O)(=O)N(CC(=O)NCC2CCCO2)c2ccccc2)cc1OC (configuration not stated) | 7.0 | 1.03 | 0.0 | 1.07 | i | 2.0%
CCC1Cc2c(nc3c4c(nc(N5CCOCC5)c(C#N)c24)NC(C)=N3)O1 (configuration not stated) | 4.0 | 0.99 | 3.0 | 3.33* | / | 3.0%
O=C(c1cc2nc(-c3ccco3)cc(C(F)(F)F)n2n1)N1CCN(c2ccccc2)CC1 | 1.0 | 1.11 | 3.0 | 1.24 | i | 2.0%
CCOC(=O)Cc1csc(NC(=O)c2ccc(Br)s2)n1 | 6.0 | 1.08 | 8.0 | 1.08 | i | 7.0%
CCOC(=O)c1sc(NC(=O)c2ccc(CC)s2)nc1C | 3.0 | 1.09 | 0.0 | 3.29* | / | 2.0%
COc1ccc(C2Nc3ccccc3C(=O)N2Cc2ccco2)cc1COc1ccc(NC(C)=O)cc1 (configuration not stated) | 1.0 | 1.08 | 0.0 | 3.8* | / | 1.0%
SMILES | Spn PMK inh | Abs 340nm | Spn MK inh | Autofluor 339 | DPM-DC inhibit | NADH enzymes
COc1ccccc1/C=C/CN1CCOCC1 | 0.0 | 1.03 | 44.0* | 1.13 | i | 15.0%
C=CCOc1ccc(C(=O)N(Cc2ccc(N(C)C)cc2)C2CCS(=O)(=O)C2)cc1 (configuration not stated) | 8.0 | 1.02 | 5.0 | 1.05 | i | 4.0%
CC1(C)Cc2[nH]c(=O)c(C#N)cc2CS1 | 7.0 | 1.1 | 12.0 | 1.33 | i | 15.0%
CCOC(=O)C1CCCN(Cc2cc(OC)c(O)c(OC)c2)C1 (configuration not stated) | 0.0 | 1.06 | 50.0* | 1.11 | i | 17.0%
COC(=O)c1ccc(C(=O)OC)c(NC(=O)CCc2ccc(C)o2)c1 | 1.0 | 1.02 | 7.0 | 1.41 | i | 6.0%
COC(=O)C(Cc1cncn1COCc1ccccc1)NC(=O)OC(C)(C)C (configuration not stated) | 15.0 | 0.95 | 9.0 | 1.09 | i | 8.0%
COc1ccc(C(=O)Nc2nc(-c3cccs3)cs2)cc1 | 14.0 | 1 | 0.0 | 1.21 | i | 5.0%
O=C1CCCc2c1[nH]c1ccc(CN3CCCCC3)cc21 | 0.0 | 1.13 | 6.0 | 2.1* | / | 3.0%
CNC(=O)C1CC(=O)N(Cc2ccc3c(c2)OCO3)C(=Nc2ccc(OC)cc2)S1 (configuration not stated) | 27.0* | 1.02 | 0.0 | 1.12 | i | 9.0%
CCOc1ccc(C(C)=O)cc1COc1ccc(-n2cnnn2)cc1 | 11.0 | 0.99 | 2.0 | 1.03 | i | 3.0%
COc1ccc(CCNC(=O)CSc2nc(-c3ccco3)cc(C(F)(F)F)n2)cc1OC | 4.0 | 1.11 | 4.0 | 1.07 | i | 3.0%
COc1ccccc1NC(=O)CC1Nc2ccccc2NC1=O (configuration not stated) | 6.0 | 1.08 | 11.0 | 1.41 | i | 10.0%
C=C1CSc2nc(=O)c3c4c(sc3n21)CCC4 | 0.0 | 1.07 | 0.0 | 1.13 | i | 0.0%
Cc1ccc(-c2cc(-c3ccc(Cl)cc3)c(C#N)c(N)n2)o1 | 0.0 | 1 | 13.0 | 3.83* | / | 7.0%
CCCCCNC(=O)c1c(N)n(/N=C/c2ccco2)c2nc3ccccc3nc12 | 8.0 | 1 | 5.0 | 1.51 | i | 4.0%
CC(C(=O)NC1CCCC1)N(Cc1ccco1)C(=O)c1snc(C(=O)NC2CCCC2)c1N (configuration not stated) | 20.0 | 1.03 | 1.0 | 2.36* | i | 15.0%
CCOc1ccc(C(C)(C)C)cc1S(=O)(=O)N1CCOCC1 | 0.0 | 1.01 | 14.0 | 1.09 | i | 7.0%
COc1cccc(C2C(C(=O)c3sc(C)nc3C)=C(O)C(=O)N2CCN(C)C)c1OC (configuration not stated) | 15.0 | 1.1 | 10.0 | 1.05 | i | 8.0%
O=C(O)c1ccc2cc[nH]c2c1 | 10.0 | 1 | 9.0 | 1.15 | i | 8.0%
Cc1cc(N2CCN(C)CC2)nc2ccc(NC(=O)c3ccc4c(c3)OCO4)cc12 | 0.0 | 1.14 | 9.0 | 1.07 | i | 4.0%
CC1CCN(S(=O)(=O)c2ccc(NC(=O)CN3CCN(C)CC3)cc2)CC1 | 13.0 | 1.03 | 48.0* | 1.13 | i | 20.0%
O=C(Nc1ccc(Nc2ccccc2)cc1)c1ccco1 | 0.0 | 1.18 | 13.0 | 1.08 | i | 10.0%
COc1cccc(-n2nnnc2SCC(=O)c2cc(OC)ccc2OC)c1 | 1.0 | 1.04 | 5.0 | 2.37* | i | 7.0%
NS(=O)(=O)c1ccc(CCNC2CC(=O)N(CCc3ccccc3)C2=O)cc1 (configuration not stated) | 11.0 | 1.01 | 3.0 | 1.08 | i | 5.0%
